Screens (PubChem)
D1 potentiator: enhances dopamine response at the human D1 receptor. P21728. HEK293 TREx D1 cells, calcium flux, dopamine EC20 potentiation. potentiation, % at 10 µM. 0.036% of 360,000 active. AID 504651; in the data active means potentiation above about 30%; further: 0% is about no effect
D1 antag: blocks dopamine activation of the human D1 receptor; HEK293 TREx D1 cells, calcium flux, dopamine EC80; hits give low values; activity change, negative = inhibition, % at 10 µM; 3.2% of 360,000 active; AID 504652; in the data active means activity change below about -30%; further: on the % scale 0 is the no-effect control and ±100 the full control effect
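Using tetracycline-induced force-coupled D1 Hek293 cells and a calcium dye, signals were followed for 180 s after compound, then for 180 s after EC80 dopamine, to detect inhibitors.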
DRD3 agonist: activates the human D3 dopamine receptor | AID 652048 | P35462 | max activation, % | D3R DiscoveRx beta-arrestin cells, luminescence, 90 min | 0.58% of 410,000 active; in the data active means max activation above about 30%; further: 0% is about no effect
Target sequence (P35462 whole entry, looked up): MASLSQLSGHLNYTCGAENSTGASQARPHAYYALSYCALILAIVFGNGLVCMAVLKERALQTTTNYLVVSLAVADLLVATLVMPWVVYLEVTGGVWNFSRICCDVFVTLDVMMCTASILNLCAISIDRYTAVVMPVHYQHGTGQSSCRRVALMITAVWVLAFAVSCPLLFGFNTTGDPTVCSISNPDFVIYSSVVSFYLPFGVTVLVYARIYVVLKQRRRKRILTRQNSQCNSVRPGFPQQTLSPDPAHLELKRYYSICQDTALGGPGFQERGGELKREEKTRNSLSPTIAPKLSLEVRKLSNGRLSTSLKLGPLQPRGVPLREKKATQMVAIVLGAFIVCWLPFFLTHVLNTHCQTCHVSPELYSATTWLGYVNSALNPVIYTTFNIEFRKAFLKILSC
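Agonist mode: compounds and dopamine controls were applied to plated cells for 90 min at 37 degrees C after an overnight attachment at 1500 cells/well. Luminescent read-out followed 30 - 60 minutes at room temperature with DiscoveRx detection reagent.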
DRD3 antagonist: D3 dopamine receptor (human) antagonism | D3R cells, DiscoveRx beta-arrestin luminescence, antagonist mode; hits give low values | P35462 | max response, negative = inhibition, % | 2.5% of 360,000 active; in the data active means max response below about -50%; inconclusive means no clear call, values can overlap the other calls; further: on the % scale 0 is the no-effect control and ±100 the full control effect
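Cells plated overnight at 1500 cells/well, then exposed to library compounds with dopamine controls for 90 minutes at 37 degrees C. DiscoveRx reagent added for 30–60 minutes at room temperature; luminescence read, quantitative HTS format.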
D1 agonist: agonists of human D1 dopamine receptor; P21728; HEK293 T-REx D1 cells, calcium flux, agonist mode; activation, % at 2 µM; 1% of 360,000 active; in the data active means activation above about 30%; further: 0% is about no effect
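Tetracycline-induced HEK293 TREx D1 cells, force-coupled to calcium signalling, were dye-loaded with a no-wash calcium kit. Compound was pin-added after a 10 s baseline. Fluorescence was read kinetically at 1 cycle/s for 180 s, with calcium rises flagged as agonism.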
Starred values were filed as active, the others as inactive. A selection: hits, their analogues and other compounds. The true share with any hit is near 6%.

What do the screens show for `Cc1ccc(C(C)C)c(OCCNC(=O)c2cncc(Br)c2)c1`?
D1 potentiator: -12; D1 antag: 3; DRD3 agonist: 3; DRD3 antagonist: -52*; D1 agonist: 1

What do the screens show for `Cc1cccc(C(c2sc3nc(-c4ccco4)nn3c2O)N2CCN(c3ccccc3)CC2)c1` (configuration not stated)?
D1 potentiator: 3; DRD3 agonist: -13; D1 agonist: 1

Results for O=C(COc1ncnc2ccccc12)NCCc1ccccc1 ?
D1 potentiator: -10; D1 antag: -44*; DRD3 agonist: 1; DRD3 antagonist: -1; D1 agonist: 2

How did CCc1cc(C(=O)NNC(=S)Nc2cccc(C)c2)cs1 do in these assays?
D1 potentiator: -6; D1 antag: 6; DRD3 agonist: -8; DRD3 antagonist: -101*; D1 agonist: -2

Results for COC(=O)c1ccc(NS(=O)(=O)c2cc(-c3cc(C)no3)ccc2OC)cc1 ?
D1 potentiator: -6; D1 antag: -9; DRD3 agonist: 1; DRD3 antagonist: -52*; D1 agonist: 3

What do the screens show for `Cc1ccc(S(=O)(=O)N(CC(=O)Nc2cccc(C(F)(F)F)c2)C(=O)N2CCN(C)CC2)cc1`?
D1 potentiator: -6; D1 antag: -38*; DRD3 agonist: -1; DRD3 antagonist: 14; D1 agonist: 2

Results for COc1cc(NC(=O)c2cc(C)nc3ccccc23)cc(OC)c1 ?
D1 potentiator: -1; D1 antag: -17; DRD3 agonist: -2; DRD3 antagonist: 1; D1 agonist: 2

Results for CC1(C)S[C@@H]2[C@H](NC(=O)Cc3ccccc3)C(=O)N2[C@H]1C(=O)O (tested in a mixture with another compound) ?
DRD3 agonist: -6

Results for Cc1nc2ccccn2c(=O)c1NC(=O)c1ccc2c(c1)OCO2 ?
DRD3 agonist: 0; DRD3 antagonist: 14

What do the screens show for `O=C(NCCc1ccccc1)c1nnc(Cc2cccc(F)c2)o1`?
D1 potentiator: 0; D1 antag: 5; DRD3 agonist: -11; D1 agonist: 38*

Results for COc1cc2c(cc1OC)C(CC(=O)O)N(C(=O)Nc1cc(OC)c(OC)c(OC)c1)CC2 (configuration not stated) ?
D1 potentiator: 0; D1 antag: -3; DRD3 agonist: 2; D1 agonist: -1

Results for COC(=O)C[C@@H]1C[C@@H]2c3cc(NC(=O)Cc4ccncc4)ccc3O[C@@H]2[C@@H](CO)O1 ?
DRD3 agonist: 3; DRD3 antagonist: 9

Results for CCCN1C(=O)/C(=C/c2ccncc2)SC1=S ?
D1 potentiator: -2; D1 antag: -5; DRD3 agonist: 3; DRD3 antagonist: -8; D1 agonist: 0

How did COc1cc(CN2CCC(C(=O)N3CCN(c4ccccc4F)CC3)CC2)cc(OC)c1OC do in these assays?
D1 potentiator: 5; D1 antag: 4; DRD3 agonist: -6; DRD3 antagonist: -53*; D1 agonist: 1

Results for CC(C)c1c(C(=O)N/N=C/c2ccc(C(F)(F)F)cc2)nnn1-c1nonc1N ?
D1 potentiator: 9; D1 antag: 8; DRD3 agonist: -2; DRD3 antagonist: -23; D1 agonist: 253*

Results for CC(=O)c1ccc(Nc2nc(CN)cs2)cc1 ?
DRD3 agonist: 2; DRD3 antagonist: 17

How did Cc1cccc(/N=C/c2c(O)[nH]c3ccccc23)n1 do in these assays?
D1 potentiator: -8; D1 antag: -14; DRD3 agonist: 0; DRD3 antagonist: -29; D1 agonist: 33*

Results for COc1ccc(NC(=O)c2cccc(N3CCCS3(=O)=O)c2)c(OC)c1 ?
D1 potentiator: -2; D1 antag: 7; DRD3 agonist: 6; D1 agonist: 1

How did CC(C)c1ccc(C(O)c2nc3ccccc3n2C)cc1 (configuration not stated) do in these assays?
D1 potentiator: 2; D1 antag: -36*; DRD3 agonist: 6; DRD3 antagonist: -3; D1 agonist: 11

How did CCOC(=O)Cc1nnc(NC(=O)C(CC)Sc2nc(C)cc(C)n2)s1 (configuration not stated) do in these assays?
D1 antag: -36*; DRD3 agonist: -6; DRD3 antagonist: 3; D1 agonist: 4

What do the screens show for `COc1ccc2cc(C(=O)NCc3ccccc3CN3CCCC3)ccc2c1`?
D1 potentiator: -15; D1 antag: -64*; DRD3 agonist: -25; DRD3 antagonist: -3; D1 agonist: 3

What do the screens show for `Cc1ccc(-c2nn(-c3ccccc3)cc2CSC(=N)N)cc1`?
D1 potentiator: 1; D1 antag: 32; DRD3 agonist: 2; DRD3 antagonist: 35; D1 agonist: 51*

What do the screens show for `O=C(Nc1ccc(NC(=O)c2cc3ccccc3o2)cc1)c1ccc2c(c1)OCCO2`?
D1 potentiator: 1; D1 antag: -43*; DRD3 agonist: 9; DRD3 antagonist: 19; D1 agonist: 3

Results for CCC(=O)N1CCc2cc(S(=O)(=O)NCCN3CCCCC3CC)ccc21 (configuration not stated) ?
D1 potentiator: -8; D1 antag: -7; DRD3 agonist: -7; DRD3 antagonist: -59*; D1 agonist: 6

How did COC(=O)[C@@]12C[C@@H](CC(=O)NCc3cccc(C(F)(F)F)c3)C(=O)N(CCc3ccc(OC)c(OC)c3)C1=CCC(C)(C)C2 do in these assays?
DRD3 agonist: 12; DRD3 antagonist: 18

How did CCCCOc1ccc(C(=O)Nc2cc(C)c(OCC(=O)N3CCOCC3)c(C)c2)cc1 do in these assays?
D1 potentiator: -28; D1 antag: -40*; DRD3 agonist: 3; DRD3 antagonist: 10; D1 agonist: 5

How did CC1(C)S[C@@H]2[C@H](NC(=O)[C@H](N)c3ccccc3)C(=O)N2[C@H]1C(=O)OC1OC(=O)c2ccccc21 (some centres not stated) do in these assays?
D1 potentiator: -6; D1 antag: -9; DRD3 agonist: -34; DRD3 antagonist: -67*; D1 agonist: 0

Results for COC(=O)[C@H]1[C@H]2C[C@@H]3c4[nH]c5cc(OC)ccc5c4CCN3C[C@H]2C[C@H](OC)[C@@H]1OC ?
DRD3 agonist: -5

What do the screens show for `CCc1nc2c(OCc3ccc4c(c3)OCO4)cccn2c1N(C=O)Cc1ccccc1`?
DRD3 agonist: -23; DRD3 antagonist: -4

How did CCOc1ccc(NC(=O)Cn2c(=O)n(Cc3ccccc3)c(=O)c3sc4ccccc4c32)cc1 do in these assays?
D1 potentiator: -4; D1 antag: -16; DRD3 agonist: 1; D1 agonist: 3

How did Cc1cccc(C(=O)NCC(=O)OCc2cc(=O)n3nc(C)sc3n2)c1 do in these assays?
D1 potentiator: -1; D1 antag: -22; DRD3 agonist: -12; D1 agonist: 2

How did O=c1[nH]ncc2c3ccccc3n(Cc3cccc(Cl)c3)c12 do in these assays?
D1 potentiator: -4; D1 antag: 13; DRD3 agonist: -5; DRD3 antagonist: -7; D1 agonist: 52*

How did COc1ccc(CN2C[C@@H](CO)O[C@@H](n3cnc4c(NC5CC5)ncnc43)C2)cc1 do in these assays?
DRD3 agonist: 5; DRD3 antagonist: -5
